Results on one sequence are retold here after publication PMC7862700, “An all-to-all approach to the identification of sequence-specific readers for epigenetic DNA modifications on cytosine”.

What all share (experiment): DAPPL (digital affinity profiling via proximity ligation, sequencing); 10 mM Tris-HCl pH 7.5, 50 mM NaCl, 1 mM DTT, 4% glycerol, room temperature, 30 min; GST-TFs on glutathione beads, 16-mer random dsDNA library, 0.1% formaldehyde crosslink after washing; high values mean tight binding
One experiment addresses T1, FLI1 (Homo sapiens, UniProt Q01543 1-452).
T1 sequence: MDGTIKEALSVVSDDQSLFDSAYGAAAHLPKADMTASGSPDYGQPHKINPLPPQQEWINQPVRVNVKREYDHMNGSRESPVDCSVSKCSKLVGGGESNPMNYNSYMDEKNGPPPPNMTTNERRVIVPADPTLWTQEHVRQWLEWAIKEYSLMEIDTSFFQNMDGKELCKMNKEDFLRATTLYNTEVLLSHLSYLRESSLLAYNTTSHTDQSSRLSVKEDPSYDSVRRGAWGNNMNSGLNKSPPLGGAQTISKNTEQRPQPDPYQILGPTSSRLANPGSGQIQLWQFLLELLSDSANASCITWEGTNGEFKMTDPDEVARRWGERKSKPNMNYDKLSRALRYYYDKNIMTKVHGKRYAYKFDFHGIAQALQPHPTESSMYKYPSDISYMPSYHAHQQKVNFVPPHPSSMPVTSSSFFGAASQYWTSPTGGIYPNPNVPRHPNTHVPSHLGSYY
The conditions noted are these: protein: recombinant; tags: N-terminal GST; dsDNA, one strand shown. In short, it runs like this: (§1)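 Pools of DNA-barcoded human transcription factors, expressed in yeast as GST fusions on glutathione beads and combined with a tag-only sample, were incubated with 200 nmole of a 16-mer random double-stranded DNA library. Incubation took 30 min at room temperature in Tris/NaCl/DTT/glycerol buffer and was followed by washing, 0.1% formaldehyde crosslinking, proximity ligation (BsaI/T4 ligase, 1 h, 37 °C), PCR amplification and sequencing on an Illumina NextSeq500. Binding signal is the ratio of a hexamer's read frequency for a factor to its frequency for the tag-only sample.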

In the next experiment the target is T2, ELK1 (Homo sapiens, UniProt P19419 1-428).
T2 sequence: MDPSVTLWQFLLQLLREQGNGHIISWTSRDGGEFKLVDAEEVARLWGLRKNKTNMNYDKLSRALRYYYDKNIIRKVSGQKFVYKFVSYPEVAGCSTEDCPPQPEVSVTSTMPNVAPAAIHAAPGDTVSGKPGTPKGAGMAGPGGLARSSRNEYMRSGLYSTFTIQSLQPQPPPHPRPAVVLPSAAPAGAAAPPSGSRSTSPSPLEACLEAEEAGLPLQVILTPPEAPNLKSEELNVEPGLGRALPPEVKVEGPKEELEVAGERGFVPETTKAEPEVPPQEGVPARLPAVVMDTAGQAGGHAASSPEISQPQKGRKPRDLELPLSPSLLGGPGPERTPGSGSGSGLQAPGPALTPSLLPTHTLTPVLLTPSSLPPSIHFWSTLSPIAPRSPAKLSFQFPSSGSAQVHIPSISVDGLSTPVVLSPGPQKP
The following applies: protein: recombinant; tags: N-terminal GST; dsDNA, one strand shown. In short, it runs like this:
as §1

The next experiment concerns the target T3, GABPA (Homo sapiens, UniProt Q06546 1-454).
T3 sequence: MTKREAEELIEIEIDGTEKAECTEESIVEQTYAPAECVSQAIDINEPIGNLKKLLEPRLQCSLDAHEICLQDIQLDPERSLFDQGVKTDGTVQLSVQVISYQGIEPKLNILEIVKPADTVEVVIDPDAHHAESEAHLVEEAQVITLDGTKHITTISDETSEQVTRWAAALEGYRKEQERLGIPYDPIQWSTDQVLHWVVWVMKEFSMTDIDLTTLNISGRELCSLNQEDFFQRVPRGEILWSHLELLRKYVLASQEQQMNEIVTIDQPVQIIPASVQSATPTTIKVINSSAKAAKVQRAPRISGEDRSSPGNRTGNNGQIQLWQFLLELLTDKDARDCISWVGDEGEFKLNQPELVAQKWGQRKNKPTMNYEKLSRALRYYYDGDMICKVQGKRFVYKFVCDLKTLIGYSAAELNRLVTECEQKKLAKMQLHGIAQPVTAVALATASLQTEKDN
The following applies: protein: recombinant; tags: N-terminal GST; dsDNA, one strand shown. In short, it runs like this: as §1

In another experiment the target is T4, ERG (Homo sapiens, UniProt P11308 1-479).
T4 sequence: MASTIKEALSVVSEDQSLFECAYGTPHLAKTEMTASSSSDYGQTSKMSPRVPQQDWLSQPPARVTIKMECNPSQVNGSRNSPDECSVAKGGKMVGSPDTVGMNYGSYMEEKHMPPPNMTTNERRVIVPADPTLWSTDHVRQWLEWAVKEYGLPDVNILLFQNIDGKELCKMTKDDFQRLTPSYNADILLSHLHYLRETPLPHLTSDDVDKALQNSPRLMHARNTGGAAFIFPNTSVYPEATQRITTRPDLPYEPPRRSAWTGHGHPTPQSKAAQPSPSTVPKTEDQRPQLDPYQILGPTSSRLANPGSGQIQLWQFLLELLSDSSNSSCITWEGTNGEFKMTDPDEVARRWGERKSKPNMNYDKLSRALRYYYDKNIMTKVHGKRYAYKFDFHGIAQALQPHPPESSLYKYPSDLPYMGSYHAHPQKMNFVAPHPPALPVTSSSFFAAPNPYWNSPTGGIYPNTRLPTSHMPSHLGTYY
The following applies: protein: recombinant; tags: N-terminal GST; dsDNA, one strand shown. In short, it runs like this: as §1

For the next experiment, the target named is ELF1 (Homo sapiens, UniProt P32519 1-619). The following applies: protein: recombinant; tags: N-terminal GST; dsDNA, one strand shown. The essentials: as §1
Sequence of ELF1 (P32519 whole entry): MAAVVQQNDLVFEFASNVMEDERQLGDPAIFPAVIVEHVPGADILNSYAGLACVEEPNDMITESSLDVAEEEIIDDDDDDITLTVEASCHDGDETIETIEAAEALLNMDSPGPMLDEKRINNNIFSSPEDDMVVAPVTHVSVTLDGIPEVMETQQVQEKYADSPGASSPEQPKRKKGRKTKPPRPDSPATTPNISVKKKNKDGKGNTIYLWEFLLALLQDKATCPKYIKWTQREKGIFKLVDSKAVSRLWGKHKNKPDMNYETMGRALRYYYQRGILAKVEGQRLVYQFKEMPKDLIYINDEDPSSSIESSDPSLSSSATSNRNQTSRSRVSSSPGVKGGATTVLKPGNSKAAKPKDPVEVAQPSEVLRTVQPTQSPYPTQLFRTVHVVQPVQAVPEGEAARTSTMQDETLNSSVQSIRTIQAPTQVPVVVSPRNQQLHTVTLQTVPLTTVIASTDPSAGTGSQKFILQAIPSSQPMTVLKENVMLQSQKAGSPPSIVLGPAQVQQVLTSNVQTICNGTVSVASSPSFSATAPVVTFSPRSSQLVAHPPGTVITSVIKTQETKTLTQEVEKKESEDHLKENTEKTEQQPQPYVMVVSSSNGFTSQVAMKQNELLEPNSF
A further experiment addresses T5, EHF (Homo sapiens, UniProt Q9NZC4 1-300).
T5 sequence: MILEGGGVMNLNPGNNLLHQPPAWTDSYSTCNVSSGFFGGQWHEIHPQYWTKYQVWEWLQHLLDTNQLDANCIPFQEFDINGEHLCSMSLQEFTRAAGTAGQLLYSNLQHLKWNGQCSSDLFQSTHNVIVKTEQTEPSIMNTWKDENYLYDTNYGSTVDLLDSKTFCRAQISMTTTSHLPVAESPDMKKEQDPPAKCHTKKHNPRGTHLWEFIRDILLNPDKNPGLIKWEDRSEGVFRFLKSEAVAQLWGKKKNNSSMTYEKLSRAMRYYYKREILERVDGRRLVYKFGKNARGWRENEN
The following applies: protein: recombinant; tags: N-terminal GST; dsDNA, one strand shown. In short, it runs like this:
as §1

For another experiment, the target named is SPIB (Homo sapiens, UniProt Q01892 1-262). The following applies: protein: recombinant; tags: N-terminal GST; dsDNA, one strand shown. In short, it runs like this:
as §1

Another experiment addresses T6, ELK3 (Homo sapiens, UniProt P41970 1-407).
T6 sequence: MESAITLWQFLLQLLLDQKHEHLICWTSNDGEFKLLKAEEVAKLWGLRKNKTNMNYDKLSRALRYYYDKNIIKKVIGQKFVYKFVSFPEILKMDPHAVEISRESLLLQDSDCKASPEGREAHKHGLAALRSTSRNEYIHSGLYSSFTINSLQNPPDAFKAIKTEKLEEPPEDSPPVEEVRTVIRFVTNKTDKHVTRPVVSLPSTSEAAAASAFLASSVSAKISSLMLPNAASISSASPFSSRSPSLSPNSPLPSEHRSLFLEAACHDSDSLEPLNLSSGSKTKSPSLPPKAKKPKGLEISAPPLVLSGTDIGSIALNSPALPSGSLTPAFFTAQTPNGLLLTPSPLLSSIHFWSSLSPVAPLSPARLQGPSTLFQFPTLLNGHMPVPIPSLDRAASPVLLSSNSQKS
The conditions noted are these: protein: recombinant; tags: N-terminal GST; dsDNA, one strand shown. In short, it runs like this: as §1

The next experiment addresses T7, FEV (Homo sapiens, UniProt Q99581 1-238).
T7 sequence: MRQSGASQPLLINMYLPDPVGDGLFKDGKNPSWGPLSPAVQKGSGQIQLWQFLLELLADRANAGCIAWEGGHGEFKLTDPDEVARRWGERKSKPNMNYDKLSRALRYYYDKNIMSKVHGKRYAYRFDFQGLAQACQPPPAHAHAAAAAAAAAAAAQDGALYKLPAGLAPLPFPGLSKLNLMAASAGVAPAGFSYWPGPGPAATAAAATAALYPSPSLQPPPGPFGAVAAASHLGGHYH
The following applies: protein: recombinant; tags: N-terminal GST; dsDNA, one strand shown. In short, it runs like this: as §1

The target of another experiment is ETV5 (Homo sapiens, UniProt P41161 1-510). The following applies: protein: recombinant; tags: N-terminal GST; dsDNA, one strand shown. In short, it runs like this: as §1
Sequence of ETV5 (P41161 whole entry): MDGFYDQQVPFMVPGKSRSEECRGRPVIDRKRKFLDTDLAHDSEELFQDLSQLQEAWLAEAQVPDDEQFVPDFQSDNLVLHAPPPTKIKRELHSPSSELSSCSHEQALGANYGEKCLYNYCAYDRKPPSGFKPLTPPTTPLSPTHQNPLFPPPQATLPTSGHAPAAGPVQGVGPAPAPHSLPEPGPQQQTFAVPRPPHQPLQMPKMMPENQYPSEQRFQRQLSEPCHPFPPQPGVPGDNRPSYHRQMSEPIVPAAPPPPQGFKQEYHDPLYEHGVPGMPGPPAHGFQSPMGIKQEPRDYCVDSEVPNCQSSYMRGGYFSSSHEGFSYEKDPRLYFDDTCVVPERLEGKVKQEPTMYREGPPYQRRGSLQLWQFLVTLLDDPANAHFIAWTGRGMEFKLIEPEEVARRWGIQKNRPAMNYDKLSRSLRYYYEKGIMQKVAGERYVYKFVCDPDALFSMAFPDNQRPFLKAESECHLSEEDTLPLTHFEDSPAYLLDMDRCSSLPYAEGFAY
Another experiment addresses HSF1 (Homo sapiens, UniProt Q00613 1-529). The conditions noted are these: protein: recombinant; tags: N-terminal GST; chain copies: 3; dsDNA, one strand shown. In short, it runs like this:
as §1

A further experiment has as its target T8, SPIC (Homo sapiens, UniProt Q8N5J4 1-248).
T8 sequence: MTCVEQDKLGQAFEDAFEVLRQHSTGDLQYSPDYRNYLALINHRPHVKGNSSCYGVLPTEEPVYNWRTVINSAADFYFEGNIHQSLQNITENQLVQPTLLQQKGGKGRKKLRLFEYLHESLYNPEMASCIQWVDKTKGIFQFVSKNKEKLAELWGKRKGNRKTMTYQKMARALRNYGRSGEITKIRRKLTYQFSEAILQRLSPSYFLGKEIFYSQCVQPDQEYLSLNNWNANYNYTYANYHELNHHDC
The conditions noted are these: protein: recombinant; tags: N-terminal GST; dsDNA, one strand shown. In short, it runs like this: as §1

In a further experiment the target is ELF4 (Homo sapiens, UniProt Q99607 1-663). The following applies: protein: recombinant; tags: N-terminal GST; dsDNA, one strand shown. The essentials: as §1
Sequence of ELF4 (Q99607 whole entry): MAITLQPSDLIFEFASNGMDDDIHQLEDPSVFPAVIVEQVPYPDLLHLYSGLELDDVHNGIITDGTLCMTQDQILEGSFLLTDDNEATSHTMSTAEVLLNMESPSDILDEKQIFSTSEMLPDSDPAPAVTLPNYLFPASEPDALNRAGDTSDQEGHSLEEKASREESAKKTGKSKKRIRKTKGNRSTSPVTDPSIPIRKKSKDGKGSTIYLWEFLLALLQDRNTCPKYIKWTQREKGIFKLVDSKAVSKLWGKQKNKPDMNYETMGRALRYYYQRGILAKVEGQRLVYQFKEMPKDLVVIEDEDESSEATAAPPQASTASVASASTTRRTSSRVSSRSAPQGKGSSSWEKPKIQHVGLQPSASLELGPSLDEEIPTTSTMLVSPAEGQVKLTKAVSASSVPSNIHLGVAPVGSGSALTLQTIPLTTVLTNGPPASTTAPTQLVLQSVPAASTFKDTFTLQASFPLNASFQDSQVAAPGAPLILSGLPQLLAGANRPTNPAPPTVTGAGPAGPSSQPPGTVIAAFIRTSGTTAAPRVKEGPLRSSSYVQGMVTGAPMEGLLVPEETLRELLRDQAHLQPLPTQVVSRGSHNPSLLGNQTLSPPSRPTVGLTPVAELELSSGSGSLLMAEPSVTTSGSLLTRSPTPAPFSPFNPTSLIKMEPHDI
The target in a further experiment is T9, ELK4 (Homo sapiens, UniProt P28324-2 1-405).
T9 sequence: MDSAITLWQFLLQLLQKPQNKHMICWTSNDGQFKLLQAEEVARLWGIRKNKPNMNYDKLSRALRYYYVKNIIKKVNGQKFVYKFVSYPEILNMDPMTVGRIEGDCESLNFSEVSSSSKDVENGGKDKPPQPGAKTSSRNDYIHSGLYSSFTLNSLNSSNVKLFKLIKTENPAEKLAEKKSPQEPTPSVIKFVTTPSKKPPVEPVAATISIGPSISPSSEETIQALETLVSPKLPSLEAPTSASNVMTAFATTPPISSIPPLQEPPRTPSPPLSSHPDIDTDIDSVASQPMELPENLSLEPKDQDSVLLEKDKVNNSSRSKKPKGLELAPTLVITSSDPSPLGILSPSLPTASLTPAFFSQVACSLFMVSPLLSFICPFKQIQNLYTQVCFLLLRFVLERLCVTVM
The following applies: protein: recombinant; tags: N-terminal GST; dsDNA, one strand shown. In short, it runs like this:
as §1

The target of another experiment is T10, ETV2 (Homo sapiens, UniProt O00321 1-342).
T10 sequence: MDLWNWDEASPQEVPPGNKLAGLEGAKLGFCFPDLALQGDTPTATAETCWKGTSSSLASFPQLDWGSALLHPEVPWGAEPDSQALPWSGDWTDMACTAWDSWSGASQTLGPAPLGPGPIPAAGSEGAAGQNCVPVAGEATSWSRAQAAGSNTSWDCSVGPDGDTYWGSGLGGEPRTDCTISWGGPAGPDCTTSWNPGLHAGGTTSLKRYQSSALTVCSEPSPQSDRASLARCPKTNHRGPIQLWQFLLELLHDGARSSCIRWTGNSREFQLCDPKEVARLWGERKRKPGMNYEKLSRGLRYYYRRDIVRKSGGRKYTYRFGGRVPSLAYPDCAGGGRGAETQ
The following applies: protein: recombinant; tags: N-terminal GST; dsDNA, one strand shown. The essentials: as §1

For the next experiment, the target named is T11, ELF3 (Homo sapiens, UniProt P78545 1-371).
T11 sequence: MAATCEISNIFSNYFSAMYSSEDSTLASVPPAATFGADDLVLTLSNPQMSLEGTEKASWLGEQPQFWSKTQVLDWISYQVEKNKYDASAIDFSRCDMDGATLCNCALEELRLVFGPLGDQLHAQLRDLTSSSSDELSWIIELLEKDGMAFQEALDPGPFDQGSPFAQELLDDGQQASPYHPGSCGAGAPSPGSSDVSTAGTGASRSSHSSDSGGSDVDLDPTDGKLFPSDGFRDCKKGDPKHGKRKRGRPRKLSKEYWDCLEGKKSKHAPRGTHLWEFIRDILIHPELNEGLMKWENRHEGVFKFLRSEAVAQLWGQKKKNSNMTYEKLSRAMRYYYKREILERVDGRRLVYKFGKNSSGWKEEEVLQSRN
The conditions noted are these: protein: recombinant; tags: N-terminal GST; dsDNA, one strand shown. The essentials:
as §1

For the next experiment, the target named is CRX (Homo sapiens, UniProt O43186 1-299). The following applies: protein: recombinant; tags: N-terminal GST; dsDNA, one strand shown. The essentials: as §1
Sequence of CRX (O43186 whole entry): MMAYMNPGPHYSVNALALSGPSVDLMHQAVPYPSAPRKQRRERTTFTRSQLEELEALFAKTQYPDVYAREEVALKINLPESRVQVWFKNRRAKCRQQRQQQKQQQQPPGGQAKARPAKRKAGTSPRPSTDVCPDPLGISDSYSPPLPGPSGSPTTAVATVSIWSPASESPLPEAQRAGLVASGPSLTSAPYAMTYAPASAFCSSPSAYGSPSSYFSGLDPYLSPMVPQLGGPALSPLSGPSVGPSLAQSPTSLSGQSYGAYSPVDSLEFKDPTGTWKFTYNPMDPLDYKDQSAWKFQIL
The target in another experiment is ETV1 (Homo sapiens, UniProt P50549 1-477). The following applies: protein: recombinant; tags: N-terminal GST; dsDNA, one strand shown. The essentials: as §1
Sequence of ETV1 (P50549 whole entry): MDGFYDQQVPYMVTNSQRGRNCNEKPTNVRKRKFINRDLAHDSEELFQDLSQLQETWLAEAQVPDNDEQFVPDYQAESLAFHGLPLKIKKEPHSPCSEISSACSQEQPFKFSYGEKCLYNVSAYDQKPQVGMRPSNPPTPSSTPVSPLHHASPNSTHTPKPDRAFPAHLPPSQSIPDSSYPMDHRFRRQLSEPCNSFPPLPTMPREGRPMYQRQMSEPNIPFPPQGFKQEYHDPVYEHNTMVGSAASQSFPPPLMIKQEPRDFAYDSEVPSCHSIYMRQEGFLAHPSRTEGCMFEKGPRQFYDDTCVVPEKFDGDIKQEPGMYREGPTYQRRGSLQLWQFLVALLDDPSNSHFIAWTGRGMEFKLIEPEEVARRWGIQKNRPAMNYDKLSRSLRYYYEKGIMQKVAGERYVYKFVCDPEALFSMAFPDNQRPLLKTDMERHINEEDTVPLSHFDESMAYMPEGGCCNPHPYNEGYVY

Sequence of SPIB (Q01892 whole entry): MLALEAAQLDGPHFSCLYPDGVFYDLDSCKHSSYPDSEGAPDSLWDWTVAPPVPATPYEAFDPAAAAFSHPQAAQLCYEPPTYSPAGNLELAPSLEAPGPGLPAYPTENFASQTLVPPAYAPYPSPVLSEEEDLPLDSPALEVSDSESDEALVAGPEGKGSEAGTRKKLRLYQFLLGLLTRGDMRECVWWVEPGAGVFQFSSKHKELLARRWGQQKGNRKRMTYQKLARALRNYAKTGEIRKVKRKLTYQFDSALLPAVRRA
Sequence of HSF1 (Q00613 whole entry): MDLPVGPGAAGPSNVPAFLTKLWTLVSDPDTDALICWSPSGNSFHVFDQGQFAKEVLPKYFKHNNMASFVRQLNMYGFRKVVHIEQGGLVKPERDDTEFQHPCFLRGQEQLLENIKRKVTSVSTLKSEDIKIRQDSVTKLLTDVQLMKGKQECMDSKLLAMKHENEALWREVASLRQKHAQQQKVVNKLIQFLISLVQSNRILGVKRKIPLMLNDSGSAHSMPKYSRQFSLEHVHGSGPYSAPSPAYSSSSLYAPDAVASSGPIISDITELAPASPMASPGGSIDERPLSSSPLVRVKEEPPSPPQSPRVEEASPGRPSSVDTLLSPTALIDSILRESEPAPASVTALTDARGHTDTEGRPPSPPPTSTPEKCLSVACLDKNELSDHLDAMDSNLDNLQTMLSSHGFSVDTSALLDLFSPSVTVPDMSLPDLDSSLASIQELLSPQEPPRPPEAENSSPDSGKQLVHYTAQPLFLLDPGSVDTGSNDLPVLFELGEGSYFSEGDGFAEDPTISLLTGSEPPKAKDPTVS

TATCAG: the binding signal is 1.15 fold enrichment (6-mer frequency, TF over GST control) with FLI1; 1.21 fold enrichment (6-mer frequency, TF over GST control) in the experiment with ELK1; 1.14 fold enrichment (6-mer frequency, TF over GST control) with GABPA; 1.09 fold enrichment (6-mer frequency, TF over GST control) with ERG; 1.15 fold enrichment (6-mer frequency, TF over GST control) with ELF1; 1.13 fold enrichment (6-mer frequency, TF over GST control) with EHF. Further, the binding signal with SPIB is 1.2 fold enrichment (6-mer frequency, TF over GST control); with ELK3, 1.15 fold enrichment (6-mer frequency, TF over GST control); with FEV, 1.07 fold enrichment (6-mer frequency, TF over GST control); with ETV5, 1.14 fold enrichment (6-mer frequency, TF over GST control); with HSF1, 1.11 fold enrichment (6-mer frequency, TF over GST control); with SPIC, 1.03 fold enrichment (6-mer frequency, TF over GST control). The binding signal is 1.18 fold enrichment (6-mer frequency, TF over GST control) with ELF4; 1.35 fold enrichment (6-mer frequency, TF over GST control) in the experiment with ELK4; 1.01 fold enrichment (6-mer frequency, TF over GST control) with ETV2; 1.09 fold enrichment (6-mer frequency, TF over GST control) in the experiment with ELF3; 1.47 fold enrichment (6-mer frequency, TF over GST control) with CRX; 1.14 fold enrichment (6-mer frequency, TF over GST control) with ETV1.
